From PubChem
Most compounds without a hit are left out; they make up all but 1.5% or so of the library.
B2AR ag: beta2AR agonists driving receptor internalization, primary screen, cell-based, FAP fluorogen, flow cytometry. Beta-2 adrenergic receptor (Homo sapiens), P07550. Am2.2-beta2AR cells. response, % (concentration not given with the values). hit rate 0.43% among 340,000;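 active means response above a set limit, near 3 SD of response in nonfluorescent compounds, cut at about 42% in these data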
ABHD5-PLIN5 inh: ABHD5-PLIN5 interaction inhibitors, primary screen, cell lysate, split luciferase complementation, luminescence. inhibition, % at 4 µM. Split G. princeps luciferase complementation, 4 h. hit rate 0.78% among 360,000. AID 602281, 2012;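 active means inhibition above the mean inhibition across every tested compound plus 3 SD, cut at about 22% in these data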;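 further: 0% = DMSO only wells and the 100% control is not disclosed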
Target sequence (Q00G26 whole entry, looked up): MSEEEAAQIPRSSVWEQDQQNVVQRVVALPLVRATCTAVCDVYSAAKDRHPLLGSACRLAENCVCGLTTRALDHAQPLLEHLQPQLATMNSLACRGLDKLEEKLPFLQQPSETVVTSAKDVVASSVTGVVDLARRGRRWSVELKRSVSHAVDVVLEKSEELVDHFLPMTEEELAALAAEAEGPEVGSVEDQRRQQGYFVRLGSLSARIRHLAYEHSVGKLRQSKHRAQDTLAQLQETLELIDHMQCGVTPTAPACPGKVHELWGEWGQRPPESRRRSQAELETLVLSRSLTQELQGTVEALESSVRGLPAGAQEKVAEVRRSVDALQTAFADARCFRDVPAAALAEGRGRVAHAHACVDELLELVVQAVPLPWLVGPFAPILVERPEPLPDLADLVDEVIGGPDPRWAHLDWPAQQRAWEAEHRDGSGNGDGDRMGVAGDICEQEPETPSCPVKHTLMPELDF
Target sequence (Q8WTS1 whole entry, looked up): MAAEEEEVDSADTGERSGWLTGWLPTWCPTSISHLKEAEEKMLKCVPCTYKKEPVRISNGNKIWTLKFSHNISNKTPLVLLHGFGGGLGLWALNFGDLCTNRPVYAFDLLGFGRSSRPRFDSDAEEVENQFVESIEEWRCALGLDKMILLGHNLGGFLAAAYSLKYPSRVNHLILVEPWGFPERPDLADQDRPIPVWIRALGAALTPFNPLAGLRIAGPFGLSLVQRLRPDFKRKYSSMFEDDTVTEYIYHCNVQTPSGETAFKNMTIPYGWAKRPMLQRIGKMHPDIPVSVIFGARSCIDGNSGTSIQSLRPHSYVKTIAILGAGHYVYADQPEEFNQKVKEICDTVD
NTR1 agonist: agonists of human NTR1, primary screen, imaging, U2OS cells, beta-arrestin-GFP, high content; hit rate 0.17% among 330,000; NTR1-U2OS beta-arrestin-GFP spot imaging, agonist mode; activation, % at 20 µM;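 active means activation at or above 40% of the spot to cytoplasm intensity ratio, with at least 20 cells analyzed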;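 further: 0% = DMSO without peptide and 100% = 100 nM NTR1 peptide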
TLR9-MyD88 block: inhibitors of TLR9-MyD88 association in cells, primary screen, cell-based, CHO, BLA complementation, fluorescence | Toll-like receptor 9 (Homo sapiens) + Myeloid differentiation primary response protein … | CCF4 FRET ratio | inhibition, % at 4.98 µM | hit rate 0.21% among 340,000 | AID 504734, 2011;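 active means inhibition above the mean over all tested compounds plus 3 SD, cut at about 21% in these data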;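 further: 0% = DMSO only wells and 100% = clavulanate BLA inhibitor control wells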
NOD2-RIPK2 inh: NOD2-RIPK2 binding disruptors in cells, primary screen, fluorescence, CHO cells, BLA complementation | Receptor-interacting serine/threonine-protein kinase 2 (Homo sapiens), O43353 | CCF4 ratio | inhibition, % at 4.98 µM | hit rate 0.38% among 360,000; in the data active means inhibition above about 21%;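 further: 0% = vehicle only and 100% = reference blocker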
TLR4 MyD88 comp: inhibitors of TLR4-MyD88 association in cells, primary screen, cell-based, HeLa CL3-4, BLA complementation, FRET ratio. HeLa CL3-4 TLR4/MyD88 BLA complementation. inhibition, % at 8.4 µM. hit rate 0.18% among 200,000. AID 861, 2007; in the data active means inhibition above about 25%;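 further: 0% = vehicle and 100% = reference inhibitor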
ABHD5-PLIN5 conf: ABHD5-PLIN5 interaction inhibitors, confirmation, biochemical, luminescence; shares compounds with ABHD5-PLIN5 inh; inhibition, % at 4 µM; hit rate 67% among 2,200; in the data active means inhibition above about 23%;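 further: 0% = DMSO vehicle wells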
HNF4 split-luc: HNF4 dimerization inhibitors, counter-screen for ABHD5-PLIN5 interaction inhibitor project, biochemical, split-luciferase complementation, luminescence; shares compounds with ABHD5-PLIN5 inh; inhibition, % at 4 µM; hit rate 77% among 2,200;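 active means mean inhibition across replicate wells exceeding the computed hit threshold, cut at about 13% in these data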;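 further: light from luciferase halves that rejoin when HNF4 fusion proteins dimerize; 0% = DMSO only wells and the 100% control is not given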
Starred values were filed as active, the others as inactive; / = no result shown.

SMILES | B2AR ag | ABHD5-PLIN5 inh | NTR1 agonist | TLR9-MyD88 block | NOD2-RIPK2 inh | TLR4 MyD88 comp | ABHD5-PLIN5 conf | HNF4 split-luc
CC(=O)c1cc(Cl)ccc1OC(=O)c1ccco1 | -3 | 10 | 0 | 4 | -1 | 1 | / | /
CCCS(=O)(=O)NC(=O)C1(C)CCN(C(=O)c2ccc3ccccc3n2)C1 (centres undefined) | / | 8 | / | / | -9 | / | / | /
COCCN1C(=O)c2oc3ccccc3c(=O)c2C1c1ccc(OC)c(OC)c1 (centres undefined) | -3 | 8 | -4 | -4 | -2 | 3 | / | /
O=C(Cn1c(=O)n(Cc2ccco2)c(=O)c2c3c(sc21)CCCC3)Nc1ccccc1 | 9 | 53* | 1 | 1 | 5 | 11 | 24* | 10
CN1CCCC(C(=O)Nc2cccc(Cl)c2)CC1 (centres undefined) | / | 2 | / | / | -15 | / | / | /
CSCCNC(=O)C1(C)CCN1C(=O)c1ccc(C(C)(C)C)cc1 (centres undefined) | / | 7 | / | / | 5 | / | / | /
CCCN1C(=O)/C(=C/c2ccc(C)o2)NC1=S | / | / | 3 | / | / | 8 | / | /
O=C(/C=C/c1ccccc1O)c1ccc(Cl)cc1 | 12 | 58* | 33 | -7 | 5 | -6 | 94* | 75*
CC(=O)N1c2ccccc2NC2=C(C(=O)CCC2)C1c1ccco1 (centres undefined) | 4 | 30* | 0 | -8 | -21 | -19 | 19 | 37*
CCC(=O)c1cn(CC(=O)Nc2ccc(F)cc2)c2ccccc12 | / | -4 | / | 3 | -6 | / | / | /
Cc1nnc(SC(C)C(=O)Nc2ncc(Cl)cc2Cl)n1Cc1ccccc1 (centres undefined) | -12 | 57* | -1 | -4 | -3 | 19 | 3 | 0
O=C(/C=C/c1ccccc1)c1cc(Br)ccc(=O)c1O | 14 | 44* | 2 | 3 | -1 | 10 | 76* | 68*
CCN(CC)S(=O)(=O)c1ccc(C)c(NC(=O)Cc2ccc(S(=O)(=O)N3CCOCC3)s2)c1 | -5 | 23* | 1 | -11 | -6 | / | -1 | 0
N#Cc1cc2c(=O)n3ccccc3nc2n(Cc2ccco2)c1=NC(=O)c1ccco1 | 5 | 50* | 5 | 9 | 7 | -11 | 7 | 26*
Cn1c(CCN2CCCC2)nc2cc(NS(=O)(=O)c3ccc(Cl)cc3)ccc21 | -1 | 27* | 3 | 7 | 8 | / | 18 | 16*
O=S1(=O)N[C@H](Cc2ccccc2)COc2cc(N3CCC[C@@H]3CO)ccc21 | / | -3 | / | / | -13 | / | / | /
CN(C)CCCN(C(=O)c1sc2ccccc2c1Cl)c1nc2ccc(F)cc2s1 | 38 | 25* | -1 | 7 | -10 | -17 | 19 | 4
CC(C)=NNc1cnnc2ccc([N+](=O)[O-])cc12 | / | -5 | / | / | -9 | / | / | /
CC(C)c1ccc(/C=C(\c2nc3ccccc3[nH]2)S(=O)(=O)c2ccccc2)cc1 | 42* | 75* | 25 | 7 | 13 | 9 | 90* | 72*
Cc1noc(/C=C/c2ccccn2)c1[N+](=O)[O-] | -1 | 42* | 5 | -3 | -2 | / | 77* | 70*
O=C1NC(=O)C(c2ccc(Cl)cc2Cl)N1 (centres undefined) | 1 | 5 | / | -4 | -4 | / | / | /
O=C(C=Cc1ccco1)c1ccco1 | 1 | 16 | / | 0 | -8 | / | / | /
